High-throughput results (PubChem BioAssay)
Hits are enriched below; roughly 3.5% of the tested compounds scored in any of these assays.
GPR151 ag: activates the human receptor GPR151; PathHunter beta-arrestin GPR151 cells, luminescence; 650,000 compounds, 1% hits; Q8TDV0; activation, % at 11.2 µM; in the data active = activation above about 4.9%;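 also: 0% = median of compound wells and 100% = cells with positive control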
TEAD-YAP block: TEAD-YAP interaction inhibition; HEK-TIYL cells, TEAD-Gal4/YAP UAS-luciferase luminescence; inhibition, % at 9.12 µM; 640,000 compounds, 1.4% hits; AID 1259422; in the data active = inhibition above about 32%;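 also: 0% = median of test compound wells and 100% = reference inhibitor wells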
MITF inh: human MITF inhibition, primary screen | O75030 | AlphaScreen MITF homodimerization, bead proximity signal | inhibition, % at 2.6 µM | 650,000 compounds, 0.91% hits; in the data active = inhibition above about 50%;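 also: 0% = vehicle wells with protein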
FBW7 act: human FBW7 E3 ligase activation, primary screen; Q969H0; AlphaScreen FBW7–phospho-cyclin E peptide binding, activator screen; normalized activity (activation), % at 26.1 µM; 650,000 compounds, 0.13% hits; in the data active = normalized activity above about 1.9%;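 also: purified mutant Fbw7 with reduced substrate affinity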
Target sequence (Q969H0 whole entry, looked up): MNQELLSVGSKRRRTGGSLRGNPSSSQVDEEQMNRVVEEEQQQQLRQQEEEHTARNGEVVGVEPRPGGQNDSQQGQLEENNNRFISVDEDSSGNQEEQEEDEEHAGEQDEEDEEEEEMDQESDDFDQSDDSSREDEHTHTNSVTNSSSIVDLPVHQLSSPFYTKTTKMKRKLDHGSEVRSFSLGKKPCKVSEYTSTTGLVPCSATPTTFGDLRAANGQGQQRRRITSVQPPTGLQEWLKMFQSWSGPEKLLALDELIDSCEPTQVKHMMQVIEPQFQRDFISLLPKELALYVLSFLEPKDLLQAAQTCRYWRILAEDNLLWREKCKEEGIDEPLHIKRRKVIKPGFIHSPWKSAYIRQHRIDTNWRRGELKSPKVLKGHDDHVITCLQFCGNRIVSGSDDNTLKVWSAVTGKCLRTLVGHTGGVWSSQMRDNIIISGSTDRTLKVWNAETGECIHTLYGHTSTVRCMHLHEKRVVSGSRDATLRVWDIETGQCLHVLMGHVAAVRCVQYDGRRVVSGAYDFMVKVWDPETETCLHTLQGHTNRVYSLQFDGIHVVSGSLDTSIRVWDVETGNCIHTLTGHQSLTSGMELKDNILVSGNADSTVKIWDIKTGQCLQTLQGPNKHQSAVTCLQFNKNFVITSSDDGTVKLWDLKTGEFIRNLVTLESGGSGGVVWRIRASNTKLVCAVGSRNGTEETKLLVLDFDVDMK
GPR151 confirm: confirmation of human GPR151 activators | shares compounds with GPR151 ag | GPR151 PathHunter beta-arrestin cells, luminescence, 90 min; % of EA-reagent control over plate median | activation, % at 11.2 µM | 6,700 tested, under 10 active | AID 1508609;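 active = mean percent activation across replicates above the confirmation screen cutoff of 4.91%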
GPR119 counter: GPR119 activation, counter-screen for GPR151 activators; GPR119 PathHunter beta-arrestin cells, luminescence, 90 min; 0 = compound-well median, 100 = enzyme-acceptor control; activation, % at 11.2 µM; 6,700 compounds, 0.3% hits; shares compounds with GPR151 ag;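 active = mean percent activation in the counterscreen above 29.09%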;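 also: counterscreen on off-target GPR119 to flag nonselective hits from the GPR151 activator screen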
Starred values were filed as active, the others as inactive; nt = not tested or not shown; ! = not confirmed by another sample.

SMILES	GPR151 ag	TEAD-YAP block	MITF inh	FBW7 act	GPR151 confirm	GPR119 counter
CC(=O)Nc1ccc(NS(=O)(=O)c2cc(C(C)(C)C)cc(C)c2C)cc1	6.4*	4	-4	0	0	6
O=C1C2C(c3ccccc3)OC3(C(=O)c4ccccc4C3=O)C2C(=O)N1CCc1ccc(F)cc1 (stereo not given)	7.5*	-2	0	0	0	9
CN1CCN(c2ccccc2NC(=O)Cc2ccc(Cl)cc2)CC1	6.1*	-9	0	0	0	2
CCOC(=O)c1c(NC(=O)c2cc3ccccc3oc2=O)sc2c1CCN(C(C)=O)C2	0	5	-4	0	nt	nt
COc1ccc(CC(=O)Nc2c3c(nn2C(C)(C)C)CSC3)cc1	0	10	14	0	nt	nt
COCCNC(=S)N/N=C/c1cc(OC)c(OC)cc1OC	3	-1	1	0	nt	nt
CC(=O)Oc1cccc(/C=C2/C(=O)NN(c3ccc(C)c(C)c3)C2=O)c1	5.0*	-6	2	1	-1	-13
O=C(NC1CC1)c1cnc(NCCCN2CCCC2=O)s1	6.0*	2	3	0	0	-5
Fc1ccc(C2CC(c3ccc(Br)cc3)=NN2c2nc(-c3ccccc3)c3cc(Br)ccc3n2)cc1 (stereo not given)	5.8*	5	-2	0	0	2
O=c1oc(-c2ccccc2Cl)nc2ccccc12	-1	1	-1	0	nt	nt
O=C(c1ccccc1[N+](=O)[O-])N(Cc1ccc(Cl)cc1)C1CCS(=O)(=O)C1 (stereo not given)	5.0*	0	-14	0	1	-2
CC(C)(C)c1ccc(C(=O)On2c(-c3ccccc3F)nc3ccccc3c2=O)cc1	5.9*	0	3	0	1	14
COc1ccc(Cl)cc1NC(=S)N(Cc1cccc(Br)c1)CC1CCC(C(=O)O)CC1 (stereo not given)	15*	6	-13	0	-1	6
COc1ccc(CNC(=O)c2sc3nc(-c4cccs4)ccc3c2N)cc1	0	4	1	1	nt	nt
COc1cc(OC)c(OC)cc1CN1CCCN(C)CC1	0	3	37	0	nt	nt
O=C(CC1C(=O)NCCN1Cc1ccc2ccccc2c1)NC1CCCCCC1 (stereo not given)	9.5*	-2	-2	0	-2	-19
Cc1cc(F)ccc1S(=O)(=O)Nc1cc2c(C(=O)O)c(C)oc2c2ccccc12	6.4*	3	1	0	0	-1
CCOC(=O)CSC1=C(C#N)C(c2ccc(Cl)cc2)CC(=O)N1 (stereo not given)	-1	-13	-1	0	nt	nt
O=C(NCCCN1CCCC1=O)c1cnc(N2CCc3ccccc3C2)s1	0	-19	-4	0	nt	nt
O=C(CCCN1C(=O)c2cccc3cccc(c23)C1=O)Nc1nncs1	-1	-7	12	0	nt	nt
CN1CCN(CCCCOc2cccc([N+](=O)[O-])c2)CC1	5.6*	6	-2	0	0	13
COc1ccc(-c2[nH]ncc2-c2cnccn2)cc1	0	1	16	1	nt	nt
Cc1c(Cl)cccc1N(CC(=O)Nc1ccc(F)c(Cl)c1)S(C)(=O)=O	5.5*	5	-10	0	2	-2
CC(=O)N1CCc2cc(Br)cc(S(=O)(=O)NCc3ccc4c(c3)OCO4)c21	1	-10	20	0	nt	nt
O=C(Nc1ccccn1)c1cccc(I)c1	1	-56	11	0	nt	nt
SMILES	GPR151 ag	TEAD-YAP block	MITF inh	FBW7 act	GPR151 confirm	GPR119 counter
O=C(CN1C(=O)COc2ccc(Cl)cc21)Nc1ccc([N+](=O)[O-])cc1	7.6*	14	-3	0	1	-2
O=C(N1CCCCCC1)N1c2ccccc2Sc2ccccc21	0	-3	3	0	nt	nt
COc1ccccc1OC1OC2COC(c3ccco3)OC2C(O)C1NC(C)=O (stereo not given)	15*	-2	-2	0	1	5
CC1(CCc2ccccc2)NC(=O)N(N)C1=O (stereo not given)	6.7*	16	-3	0	-1	-3
COc1ccccc1N1CCN(C(c2ccc(N(C)C)cc2)c2nnnn2C(C)C)CC1 (stereo not given)	5.3*	0	8	0	1	5
CC(C)N(CCNc1nc(NCCCN2CCCC2=O)nc2c1ncn2-c1ccsc1)C(C)C	1	7	5	0	nt	nt
Cc1sc2ncn(C)c(=O)c2c1-c1ccc(Br)cc1	-1	14	-14	0	nt	nt
Cc1cccc(N2CCN(C(=O)c3ccc4c(c3)NC(=O)c3ccccc3N4)CC2C)c1 (stereo not given)	2	-4	1	0	nt	nt
CCOC(=O)C(NC(=O)/C(=C\c1ccc(F)cc1)NC(=O)c1ccccc1)C(C)C (stereo not given)	7.5*	13	17	0	0	-5
N#C/C(=C\c1ccc(Br)c([N+](=O)[O-])c1)c1nn(-c2ccccc2)c(N)c1C#N	4.9*	7	7	0	0	6
O=C(NNC1CC(c2ccccc2)=NN1C(=O)c1ccccc1)c1ccccc1 (stereo not given)	6.5*	3	-3	0	0	3
NC(=O)c1ccccc1NC(=O)CCn1c(=S)oc2ccccc21	7.8*	-1	15	0	-1	-3
COc1ccc(CC(=O)Nc2cc(Nc3ccccc3-c3ncccn3)c(C(F)(F)F)cn2)cc1	1	-4	-3	0	nt	nt
Cc1cc(C)nc(SCc2cc(=O)c(OC(=O)c3ccc([N+](=O)[O-])cc3)co2)n1	0	-20	10	0	nt	nt
C/C(=N\Nc1nnc2c(n1)[nH]c1ccccc12)c1ccc([N+](=O)[O-])cc1	5.9*	-26	7	0	0	-16
COc1ccccc1N1CCN(C2CCCN(Cc3ccccc3O)C2)CC1 (stereo not given)	8.0*	8	13	0	0	2
COc1ccc2c(c1)OC[C@@H](Cc1ccc(OC)c(OC)c1)[C@@H]2O	5.0*!	-3	-13	0	0	-1
COc1ccc(CN2CCN(Cc3ccc(OC)c(OC)c3OC)CC2)cc1OC	5.9*	16	48	0	0	6
O=C(Nc1ccc(S(=O)(=O)Nc2nccs2)cc1)c1ccc([N+](=O)[O-])cc1Cl	5.2*	-2	8	0	0	-2
CCOc1nc(NCCC2=CCCCC2)nc(OCC)n1	9.8*	-7	-3	0	1	-9
O=S(=O)(NCc1ccco1)c1cccc2c(S(=O)(=O)NCc3ccco3)cccc12	0	-1	11	0	nt	nt
COc1ccc(C(NC(=O)c2cccc(OC)c2)c2cc(Cl)c3cccnc3c2O)cc1 (stereo not given)	-1	1	10	0	nt	nt
Cn1c(NN)nc2sc3c(c2c1=O)CCC(C(C)(C)C)C3 (stereo not given)	0	8	11	0	nt	nt
CC(=O)N(C1=C(N2CCCC2)C(=O)c2ccccc2C1=O)c1ccc(Cl)c(Cl)c1	-3	14	21	0	nt	nt
